Records with an inconclusive call do not appear. Entries that show only a call come without a potency. A number with no mark means an inactive call. The source made the active and inactive calls. Calls come from the whole dose curve; as a rule, active = well fitted inhibition curve with a large enough effect; inconclusive = small, poorly fitted or top-dose-only effect; inactive = flat fitted curve, though single readings scatter.
Assay: qHTS to identify inhibitors of the type 1 interferon - major histocompatibility complex class I in skeletal muscle: primary screen against the NCATS Pharmaceutical Collection (AID 1347407)
Conditions: human skeletal muscle cells, IFN-b-induced MHC-I HiBiT luminescence, 24 h; series mostly up to 45.9 µM
In short: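 Immortalized human myoblasts (C25cl48) with HiBiT knocked into endogenous HLA-B*08:01 were stimulated with 4 ng/ml IFN-beta and treated with compounds (8-point, 1:5, top 46 uM final) for 24 h at 37 C; HiBiT lytic luminescence read.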
In the case of CCN1CCCC1=O, the Potency is reported as “inactive”.
With CCCSS/C(CCO)=C(\C)N(C=O)Cc1cnc(C)nc1N the Potency was “inactive”.
With CNC(=O)CN(CCN(CCN(CC(=O)[O-])CC(=O)NC)CC(=O)[O-])CC(=O)[O-].O.[Gd+3] the Potency was “inactive”.
In the case of CCC(=O)c1c(O)cc(O)cc1O, the Potency is reported as “inactive”.
In the case of CCN(CCCc1ccccc1)CCCc1ccccc1, the Potency is reported as “inactive”.
In the case of O=C(OCCOCCO)c1ccccc1Nc1cccc(C(F)(F)F)c1, the Potency is reported as “inactive”.
With CN1CCC(=C2c3ccccc3Sc3ccccc32)CC1 the Potency was “inactive”.
With CCN1CCC[C@H]1CNC(=O)c1c(OC)ccc(Br)c1OC the Potency was “inactive”.
With CC(=O)CC(c1ccc([N+](=O)[O-])cc1)c1c(O)c2ccccc2oc1=O (centres undefined) the Potency was 1.49 µM (active).
With CCCCCCc1ccc(O)cc1O the Potency was “inactive”.
With OC[C@@H](O)[C@@H](O[C@@H]1O[C@H](CO)[C@H](O)[C@H](O)[C@H]1O)[C@H](O)[C@@H](O)CO the Potency was “inactive”.
With O=S1(=O)c2cccc3cccc(c23)N1CCCN1CCN(c2ccc(F)cc2)CC1 the Potency was “inactive”.
In the case of CO/N=C1\CN(c2nc3c(cc2F)c(=O)c(C(=O)O)cn3C2CC2)CC1CN (centres undefined), the Potency is reported as “inactive”.
With C[C@@H]1C[C@H]2[C@@H]3CCC4=CC(=O)C=C[C@]4(C)[C@@]3(F)[C@@H](O)C[C@]2(C)[C@H]1C(=O)CO the Potency was “inactive”.
In the case of Cc1ccnc(NS(=O)(=O)c2ccc(N)cc2)n1, the Potency is reported as “inactive”.
In the case of CCN(CCCCOC(=O)c1ccc(OC)c(OC)c1)C(C)Cc1ccc(OC)cc1 (centres undefined), the Potency is reported as “inactive”.
With CCCN1CCCC[C@H]1C(=O)Nc1c(C)cccc1C the Potency was “inactive”.
For COc1cccc(CCc2ccccc2OCC(CN(C)C)OC(=O)CCC(=O)O)c1 (centres undefined), the Potency was “inactive”.
For CCCCOc1ccc(C(=O)CCN2CCCCC2)cc1, the Potency was “inactive”.
With CCn1cc(C(=O)O)c(=O)c2cnc(N3CCCC3)nc21 the activity change, negative = inhibition was -17.9% [at 9.18 µM].
For O=C(COc1ccc(Cl)cc1)N1CCN(Cc2ccc3c(c2)OCO3)CC1, the Potency was “inactive”.
With COC(=O)C1=C(C)NC(C)=C(C(=O)O[C@@H]2CCCN(Cc3ccccc3)C2)[C@@H]1c1cccc([N+](=O)[O-])c1 the Potency was “inactive”.
In the case of Cc1onc(-c2c(Cl)cccc2Cl)c1C(=O)N[C@@H]1C(=O)N2[C@@H]1SC(C)(C)[C@@H]2C(=O)O, the Potency is reported as “inactive”.
For CC(=O)OCC(=O)[C@@]1(O)CC[C@H]2[C@@H]3CCC4=CC(=O)C=C[C@]4(C)[C@H]3[C@@H](O)C[C@@]21C, the Potency was “inactive”.
For CCCCCCC[N+](CC)(CC)CCCCc1ccc(Cl)cc1, the Potency was “inactive”.
For CN=C(NC#N)NCCSCc1csc(N=C(N)N)n1, the Potency was “inactive”.
In the case of CN1CCN(CCCN2c3ccccc3Sc3ccc(S(=O)(=O)N(C)C)cc32)CC1, the Potency is reported as “inactive”.
In the case of CCOC(=O)n1ccn(C)c1=S, the Potency is reported as “inactive”.
For CCCCCCCCCCCCCCCCOP(=O)([O-])OCC[N+](C)(C)C, the Potency was “inactive”.
For C[C@H](CCC(=O)O)[C@H]1CC[C@H]2[C@@H]3C(=O)C[C@@H]4CC(=O)CC[C@]4(C)[C@H]3CC(=O)[C@]12C, the Potency was “inactive”.
In the case of CC1(C)O[C@@H]2[C@@H](CO[C@@]3(COS(N)(=O)=O)OC(C)(C)O[C@@H]23)O1, the Potency is reported as “inactive”.
In the case of CC[C@@H](CO)NCCN[C@@H](CC)CO, the Potency is reported as “inactive”.
For CCOC(=O)[C@H](CCc1ccccc1)N[C@@H](C)C(=O)N1Cc2ccccc2C[C@H]1C(=O)O, the Potency was “inactive”.
With Cc1cccn2c(=O)c(-c3nnn[nH]3)cnc12 the Potency was “inactive”.
Potency is the fitted concentration of half-maximal effect.
